# Results from PubChem BioAssay AID504466 (National Center for Advancing Translational Sciences (NCATS), 2011).
# The whole screen tested about 330,000 compounds, of which about 4,200 (1.3%) were called active. Not shown: some 6% with an inconclusive outcome. The full list was thinned out, with actives kept by preference. Unmarked numbers belong to inactive results. Calls follow the shape of the dose curve; as a rule, active = well fitted activation curve with a large enough effect; inconclusive = small, poorly fitted or top-dose-only effect; inactive = no such curve, though single readings can be large or run the other way.
# Experiment: qHTS screen for small molecules that induce genotoxicity in human embryonic kidney (HEK293T) cells expressing luciferase-tagged ELG1; also: nearly all actives have a fitted effect of over 60% in size; as to activity change, positive = activation: % of control where 0% means no effect
# Details: HEK293T ELG1-luciferase reporter, luminescence, 16 h; series mostly up to 46 µM; activity change, positive = activation: at the top concentration
# Procedure, shortened: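 Genotoxic stress is detected as increased luminescence from luciferase-tagged ELG1 in HEK293T cells, measured with ONE-Glo after a 16 hr treatment at 37 °C.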
# Potency is read from the fitted curve at half-maximal effect.
Structure (SMILES),"activity change, positive = activation",Potency
CN(Cc1cnccn1)C(=O)c1cc(COc2cccc(C(F)(F)F)c2)on1,4.54%,
O=C(NCc1ccccc1Cl)c1csc2c1CCCCC2,1.64%,
CCN(C(=O)COC(=O)c1ccccc1O)c1cccc2ccccc12,-3.96%,
Oc1cccc2ccc(/C=C/c3ccc(Br)s3)nc12,,20.6 µM (active)
CCCOc1ccccc1-c1nc(SCCC(=O)O)n[nH]1,1.68%,
CCOc1ccccc1-c1cc(C(=O)N2CCOCC2)c2ccccc2n1,-7.76%,
Cc1ccc(C(=O)Nc2nnc(-c3cccs3)s2)cc1C,,8.2 µM (active)
CC(C)n1cnc2c(NCc3ccccc3)cc(N[C@@H](CO)Cc3ccccc3)cc21,-8.63%,
NCCN1CCN2C(=O)CN(C(=O)c3ccccc3)CC12 (centres undefined),-1.89%,
CC1(C)Cc2ccccc2/C(=C/C(=O)c2ccccc2)N1,-2.7%,
Cc1occc1C(=O)Nc1cccc(S(=O)(=O)N2CCOCC2)c1,1.05%,
Cc1ccc(C(=O)CSc2ccccc2C(=O)O)cc1,12.5% [at 9.26 µM],
CCOc1ccc2nc(N(CCN(C)C)C(=O)c3ccc4ccccc4c3)sc2c1,-1.72%,
COc1cc(/C=N/N2CCN(c3ccccc3)CC2)ccc1OC(C)=O,9.3%,
COc1ccc(CCNC(=O)COC(=O)c2cnc(Cl)c(Cl)c2)cc1,1.14%,
CN(CC(=O)Nc1ccc(C(N)=O)cc1)S(=O)(=O)c1ccc2c(c1)OCCO2,-1.78%,
CCCCCOC(=O)NCCOC(=O)Nc1ccc(C(=O)OCC)cc1,-10.5%,
Nc1c(-c2ccc(F)cc2)cnc2ncnn12,4.95%,
CCc1ccc(NC(=O)N2CCN(c3ccccc3)CC2)cc1,2.07%,
O=C(Nc1cc(C(F)(F)F)ccc1Cl)c1cc2nc3c(c(C(F)(F)F)n2n1)CCCC3,,8.2 µM (active)
O=C(NCc1ccco1)c1sc2cccc(F)c2c1Cl,,18.4 µM (active)
CCCc1cc(=O)oc2c(C)c(OCC(=O)N3CCC(C(=O)O)CC3)ccc12,-1.71%,
COc1cc(OC)cc(C(=O)Nc2ccc(-c3nc4ccccc4o3)c(O)c2)c1,-4.77%,
CCOC(=O)CSc1nnc(-c2ccc([N+](=O)[O-])cc2)o1,-0.612%,
Cc1cc(NC(=O)CN2C(=O)NC(CC(C)C)C2=O)no1 (centres undefined),-1.81%,

Structure (SMILES),"activity change, positive = activation",Potency
CC1(C)C[C@H]2C3=CCC4[C@@]5(C)CC[C@H](O)[C@](C)(CO)C5CC[C@@]4(C)[C@]3(C)C[C@@H](O)[C@@]2(CO)[C@@H](O)[C@@H]1O (some centres undefined),1.48%,
COc1ccccc1-c1sc2ccccc2c1C#CC1(O)CCCCC1,-0.785%,
COc1ccc(S(=O)(=O)N2CCN(CC(=O)N3CCOCC3)CC2)cc1OC,0.561%,
CC(OC(=O)c1ccc(Cl)cc1O)C(=O)NCCC1=CCCCC1 (centres undefined),-1.69%,
CCN(C[C@H]1N[C@@](CC)(C(=O)OC)[C@H]2C(=O)N(C)C(=O)[C@@H]12)C(=O)Nc1ccc(F)cc1,3.56%,
Cc1ccc(C2(C)NC(=O)N(CC(=O)N3CC(=O)Nc4ccccc43)C2=O)cc1 (centres undefined),0.0242%,
Cc1cc(C(=O)NCCc2ccc(Cl)cc2)c(C)o1,,18.3 µM (active)
COc1ccc(N=C(C)c2sc3ccccc3c2O)cc1,,2.31 µM (active)
O=C(Nc1ccn(Cc2ccccc2)n1)c1cccc(F)c1,,23.1 µM (active)
O=C(N[C@H]1C/C=C\C(c2cccc(F)c2)N(Cc2ccccc2)C(=O)C1)OCC1c2ccccc2-c2ccccc21 (some centres undefined),-3.88%,
COc1ccccc1-c1nnc(NC(=O)c2ccc3ncsc3c2)o1,7.32%,
NC[C@H](Cc1ccccc1)NCCc1cc(C(F)(F)F)cc(C(F)(F)F)c1,0.0851%,
CC(=O)c1sc(NC(=O)C2=NN(c3ccccc3)C(=O)CC2)nc1C,-0.325%,
COc1ccc(NS(=O)(=O)c2ccc3oc(SCC(N)=O)nc3c2)cc1,-12.5%,
CCc1noc(C)c1C(=O)Nc1nc(-c2ccccc2)cs1,1.72%,
COc1cc2ccccc2cc1C(=O)Nc1ccncc1,,16.4 µM (active)
CCn1c(SCc2ccccc2)nc2c(c1=O)SCC2,4.43%,
Cc1cccc(C)c1OC(=O)CSc1nnc(-c2ccccc2)o1,2.25%,
COc1ccccc1NC(=O)c1ccc(C)s1,,11.6 µM (active)
CN(Cc1ccc(CNC[C@H]2O[C@@H](n3cnc4c(N)ncnc43)[C@H](O)[C@@H]2O)o1)S(C)(=O)=O,0.515%,
Cc1ccc(S(=O)(=O)NCCC(=O)Nc2cccc(S(N)(=O)=O)c2)cc1C,-2.2%,
O=C(CNC(=O)c1ccc(F)cc1)c1ccccc1,,8.2 µM (active)
O=C(CSc1nc2ccccc2c(=O)n1Cc1ccc(F)cc1)NCC1CCCO1 (centres undefined),0.695%,
Cc1cc(N)n2nc(-c3ccc(C(C)(C)C)cc3)cc2n1,,0.411 µM (active)
